Source: a collection of fitness landscapes (doi:10.1126/science.1257360)
In all, about 140,000 sequences were measured (“enrichment ratio after two sorts for PhoP signalling”: median about 0, highest 2% from about 11 on). Only a selection was taken, and the highest values are over-represented in it overall.

B1: PhoQ; a variant is named by its letters at X, in order, P23837 (parent)
chain: MKKLLRLFFPLSLRVRFLLATAAVVLVLSLAYGMVALIGYSVSFDKTTFRLLRGESNLFYTLAKWENNKLHVELPENIDKQSPTMTLIYDENGQLLWAQRDVPWLMKMIQPDWLKSNGFHEIEADVNDTSLLLSGDHSIQQQLQEVREDDDDAEMTHSVAVNVYPATSRMPKLTIVVVDTIPVELKSSYMVWSWFIYVLSANLLLVIPLLWVAAWWSLRPIEALAKEVRELEEHNRELLNPATTRELTSLVRNLNRLLKSERERYDKYRTTLTDLTHSLKTPLXXLQXXLRSLRSEKMSVSDAEPVMLEQISRISQQIGYYLHRASMRGGTLLSRELHPVAPLLDNLTSALNKVYQRKGVNISLDISPEISFVGEQNDFVEVMGNVLDNACKYCLEFVEISARQTDEHLYIVVEDDGPGIPLSKREVIFDRGQRVDTLRPGQGVGLAVAREITEQYEGKIVAGESMLGGARMEVIFGRQHSAPKDE

Variants of: B1
Assay: enrichment ratio after two sorts for PhoP signalling (ratio (wild type AVST 3.29)); higher = more functional
Details: with PhoP (E. coli)

Variant | enrichment ratio
AQQP | ≤ 0.25
AQCI | 8.62
NSDI | ≤ 0.25
SHDW | ≤ 0.25
PPSE | ≤ 0.25
GEHW | ≤ 0.25
SDNF | ≤ 0.25
WLKM | ≤ 0.25
FCKF | ≤ 0.25
MLLR | ≤ 0.25
FQAN | ≤ 0.25
ILQV | ≤ 0.25
ELVF | ≤ 0.25
YMHL | ≤ 0.25
ENAI | ≤ 0.25
AQCK | 29.5
AQWM | ≤ 0.25
AQRM | ≤ 0.25
EQPV | ≤ 0.25
NEVC | ≤ 0.25
SNLL | 18.5
ALLL | 8.77
SRLL | 10.3
CFLL | ≤ 0.25
GEEL | ≤ 0.25
ANLL | 13.4

Variant | enrichment ratio
TGLL | 12.6
SPLL | ≤ 0.25
GEGL | ≤ 0.25
APLL | ≤ 0.25
NGLL | 3.87
GELL | 12.9
FYWW | ≤ 0.25
TYKE | ≤ 0.25
SNRC | ≤ 0.25
GTRN | ≤ 0.25
HRVR | ≤ 0.25
LSWW | ≤ 0.25
ACNW | ≤ 0.25
QYTV | ≤ 0.25
PYEY | ≤ 0.25
MGMC | 5.27
FDLL | ≤ 0.25
THLL | 14
SGLL | 19.8
QGLL | 10.4
YHLL | ≤ 0.25
TILL | 0.421
NHLL | ≤ 0.25
FGLL | 12.6
FGNL | ≤ 0.25
KDLL | ≤ 0.25

Variant | enrichment ratio
TDLL | 11.8
IMDM | ≤ 0.25
IQAN | ≤ 0.25
PYDA | ≤ 0.25
PKEG | ≤ 0.25
VQIN | ≤ 0.25
QPDT | ≤ 0.25
LCFE | ≤ 0.25
CCPF | ≤ 0.25
HHCS | ≤ 0.25
SELL | 16.3
TTLL | 17.7
GLLL | 11.7
GLLA | ≤ 0.25
CTLL | 0.613
SMLS | 6.78
MVLL | 7.33
ITLL | 7.22
SMLA | 6.54
SMLL | 11.2
QELL | ≤ 0.25
HWCD | 2.96
RPRI | ≤ 0.25
VRDD | ≤ 0.25
KIGV | ≤ 0.25
